Bioassay records from PubChem BioAssay.
In the library only some 3.2% were active in any assay of this set; here they are far more common.
GSIS activator: GLuc luminescence reporter in INS-1E cells, primary screen for activators of glucose-dependent secretion of insulin | INS-1E GLuc reporter insulin secretion, 2-3 h | activation, % at 16.6 µM | actives 0.61% (n = 370,000);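 active = lowest replicate activation of at least 40%, so every replicate reaches that level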;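 also: 0% = median of neutral control wells and 100% = median of IBMX positive control wells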
Ecoli rRNA inh: reduced GFP signal of wild-type E. coli, primary screen, bacterial rRNA inhibitor project, GFP/RFP fluorescence, OD600, single point. actives 1.6% (n = 350,000). GFP signal change (wild-type ribosome), % (no concentration beside the values). AID 720706, 2013. E. coli WT GFP vs humanized-ribosome RFP mutants, 24 h; hits give low values; DMSO median 0, no signal -100;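 active = significant combined selectivity score with lowered wild-type GFP, culture density cut under 30%, mutant RFP and density less affected; inactive = any of these conditions unmet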
ERAP1 HTS inh: human ERAP1 aminopeptidase inhibitors, primary screen, biochemical, single point, plate reader; Endoplasmic reticulum aminopeptidase 1 (Homo sapiens), Q9NZ08; recombinant ERAP1, Leu-AMC fluorescence, 60 min; inhibition, % at 10.7 µM; actives 0.15% (n = 340,000); AID 652197, 2013;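 active = mean replicate inhibition of at least 30%, or all replicates individually reaching that 30% level; inactive = mean below 30% and not every replicate reaching it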;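 also: 0% = neutral control wells and 100% = L-leucinethiol positive control wells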
Target sequence (Q9NZ08 whole entry, looked up): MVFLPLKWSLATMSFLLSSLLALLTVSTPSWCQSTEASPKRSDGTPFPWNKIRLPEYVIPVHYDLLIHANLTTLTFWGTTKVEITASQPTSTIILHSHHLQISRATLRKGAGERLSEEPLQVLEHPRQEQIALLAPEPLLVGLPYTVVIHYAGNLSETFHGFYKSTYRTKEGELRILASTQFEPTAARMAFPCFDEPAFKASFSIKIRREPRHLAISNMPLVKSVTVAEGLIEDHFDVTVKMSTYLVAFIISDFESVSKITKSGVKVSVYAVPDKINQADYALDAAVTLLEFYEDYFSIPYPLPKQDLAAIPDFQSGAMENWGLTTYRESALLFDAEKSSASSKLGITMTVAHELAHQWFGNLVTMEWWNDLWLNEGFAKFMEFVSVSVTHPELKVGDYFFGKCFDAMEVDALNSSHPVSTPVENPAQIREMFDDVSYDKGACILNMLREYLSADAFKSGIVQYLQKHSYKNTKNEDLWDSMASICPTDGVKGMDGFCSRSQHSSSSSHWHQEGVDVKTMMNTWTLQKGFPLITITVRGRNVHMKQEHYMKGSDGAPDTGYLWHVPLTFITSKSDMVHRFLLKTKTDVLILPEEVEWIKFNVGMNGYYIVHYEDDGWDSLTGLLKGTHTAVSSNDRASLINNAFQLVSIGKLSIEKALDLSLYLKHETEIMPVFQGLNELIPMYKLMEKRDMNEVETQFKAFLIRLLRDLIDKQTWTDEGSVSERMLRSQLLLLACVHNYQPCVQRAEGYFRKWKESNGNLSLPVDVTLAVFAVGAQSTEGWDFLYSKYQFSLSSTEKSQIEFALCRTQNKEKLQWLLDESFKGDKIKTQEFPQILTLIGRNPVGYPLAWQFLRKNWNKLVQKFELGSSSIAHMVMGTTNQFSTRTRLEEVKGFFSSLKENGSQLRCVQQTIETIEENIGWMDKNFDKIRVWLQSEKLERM
PGC1a acetyl inh: inhibitors of PGC1a acetylation signal, primary screen, cell-based, U2OS, AlphaScreen, inhibitor mode. AlphaScreen anti-acetyl-lysine; with virally co-expressed GCN5 acetyltransferase. inhibition, % at 15.6 µM. actives 0.17% (n = 350,000);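 active = every replicate shows inhibition of at least 40%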;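 also: 0% = neutral control wells and 100% = positive control wells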
DENV2 CPE: inhibitors of DENV2 cytopathic effect, primary screen, cell-based, plate reader, single concentration; DENV2-infected cells, cytopathic effect rescue; CPE inhibition, % at 9.99 µM; actives 1.7% (n = 350,000); AID 651640, 2012; in the data active = CPE inhibition above about 20%, passing the limit was not always enough; tested in BHK-21 cells;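 also: 0% = median of neutral control wells and 100% = median of positive control wells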
CaV13 FRET inh: Primary screen for inhibitors of IQ motif and Ca2+-dependent inactivation inhibitor domain binding in CACNA1D, Förster resonance energy transfer in living cells, …; HEK cells, CFP/YFP FRET ICDI-IQ, plate reader, 10 min; percent FRET-ratio fall versus neutral wells; inhibition, % at 12.3 µM; actives 0.098% (n = 340,000); AID 743397;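 active = mean replicate inhibition of at least 30% and at least 1% of replicates passing that level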;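 also: 0% = median of the neutral control wells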
Starred values were filed as active, the others as inactive.

Results for O=C(Nc1ccnn1C1CCN(CC(O)CO)CC1)C1CCCC1 (stereo not given) ?
GSIS activator: -7; Ecoli rRNA inh: 1; ERAP1 HTS inh: 0; PGC1a acetyl inh: -3; DENV2 CPE: 71*

What do the screens show for `O=C(CSc1nc2ccccc2[nH]1)Nc1ccc(N2CCOCC2)cc1`?
GSIS activator: 37; Ecoli rRNA inh: 1; ERAP1 HTS inh: 1; DENV2 CPE: inconclusive

How did C[C@@H]1CN([C@@H](C)CO)C(=O)Cc2cc(NC(=O)NC3CCCCC3)ccc2O[C@H]1CN(C)Cc1ccc(Oc2ccccc2)cc1 do in these assays?
GSIS activator: 10; Ecoli rRNA inh: -3; ERAP1 HTS inh: 2; PGC1a acetyl inh: -1; DENV2 CPE: -19

What do the screens show for `COc1ccc(CNC(=O)C[C@@H]2C[C@H]3c4cc(NS(C)(=O)=O)ccc4O[C@H]3[C@H](CO)O2)cc1`?
GSIS activator: -5; Ecoli rRNA inh: 2; ERAP1 HTS inh: 0; PGC1a acetyl inh: -7; DENV2 CPE: 1

Results for CN(C)c1ccc(CC(=O)N2CCCC(c3cc(C(=O)Nc4ccc(F)c(Cl)c4)no3)C2)cc1 (stereo not given) ?
GSIS activator: 6; Ecoli rRNA inh: -13; ERAP1 HTS inh: -3; PGC1a acetyl inh: -7; DENV2 CPE: 33*; CaV13 FRET inh: -13

Results for COc1ccc(C(=O)NCc2cc(C)nc3ccccc23)cc1 ?
GSIS activator: -2; Ecoli rRNA inh: 4; ERAP1 HTS inh: 2; DENV2 CPE: 5; CaV13 FRET inh: -18

How did CC(=O)Nc1ccc2c(c1)n(C)c(=O)n2C do in these assays?
PGC1a acetyl inh: 5; CaV13 FRET inh: -5

How did Cc1noc(C)c1NC(=O)Nc1cccc2c1O[C@@H](CN(C)Cc1ccc(Oc3ccccc3)cc1)[C@@H](C)CN([C@@H](C)CO)C2=O do in these assays?
GSIS activator: -23; Ecoli rRNA inh: -4; ERAP1 HTS inh: 1; PGC1a acetyl inh: 1; DENV2 CPE: -5

How did Cc1ccc(S(=O)(=O)N(C)C[C@@H]2OCCCC[C@@H](C)Oc3ccc(NS(=O)(=O)c4cccs4)cc3C(=O)N([C@@H](C)CO)C[C@@H]2C)cc1 do in these assays?
GSIS activator: 12; Ecoli rRNA inh: 1; ERAP1 HTS inh: -3; PGC1a acetyl inh: -4; DENV2 CPE: 14

What do the screens show for `N#CCc1nn(-c2ccccc2)c2ncnc(N)c12`?
GSIS activator: 71*; Ecoli rRNA inh: -2; ERAP1 HTS inh: 0; DENV2 CPE: 3; CaV13 FRET inh: -4

How did CC(C)CN(C(=O)COC(=O)c1cc2c(s1)CCC2)C1CCS(=O)(=O)C1 (stereo not given) do in these assays?
GSIS activator: -4; PGC1a acetyl inh: 4; CaV13 FRET inh: -6

What do the screens show for `C[C@@H]1CN([C@@H](C)CO)C(=O)c2cc(NC(=O)c3ccccc3)ccc2O[C@@H](C)CCCCO[C@@H]1CN(C)Cc1ccccc1`?
GSIS activator: -11; Ecoli rRNA inh: 0; PGC1a acetyl inh: 0; DENV2 CPE: 35*

Results for COc1ccc(/C=C/c2cccc[n+]2C)c(O)c1 ?
GSIS activator: 2; Ecoli rRNA inh: 7; ERAP1 HTS inh: 5; PGC1a acetyl inh: -2; DENV2 CPE: 1; CaV13 FRET inh: -6

Results for COc1cccc(-c2ccc([C@@H]3[C@H](CO)N4CCCCN(S(=O)(=O)c5cn(C)cn5)C[C@@H]34)cc2)c1 ?
GSIS activator: 5; Ecoli rRNA inh: 5; ERAP1 HTS inh: 1; DENV2 CPE: 27*

What do the screens show for `CC(C)CC#Cc1ccc([C@H]2[C@H](CO)N3CCCCN(S(=O)(=O)c4ccc(F)cc4)C[C@@H]23)cc1`?
GSIS activator: -18; Ecoli rRNA inh: 2; ERAP1 HTS inh: -2; PGC1a acetyl inh: 3; DENV2 CPE: -23

How did O=C(NC(=S)NC1CCSC1=O)c1ccccc1Cl (stereo not given) do in these assays?
PGC1a acetyl inh: -1; CaV13 FRET inh: -6
